Laboratory results as given in PubChem BioAssay (NCI).
Values joined by “and” are separate entries in the source; they are usually repeats but may differ in a detail not shown here. Equal values may be shown once. This is part of a sample that, as a whole, favours compounds with a hit. Of some 79,000 tested, about 15% had one in any assay. A number with no mark means an inactive call. Active and inactive are the calls of the source. No stated cut-off is given here; in the data, active means growth inhibition above about 70%; inactive means the rest.

Tests used:
[1] = NCI Yeast Anticancer Drug Screen. Data for the rad50 strain (AID 155);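 further: 0% = growth of vehicle-only cultures of the same strain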; conditions: S. cerevisiae rad50 strain growth inhibition; at 50.0 µM; stronger effect = higher value
How it was run: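 A DNA repair-deficient yeast mutant serves as the test organism; compound-induced growth inhibition is calculated against vehicle-treated cells.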

[2] = NCI Yeast Anticancer Drug Screen. Data for the mec2-1 strain (AID 157); conditions: S. cerevisiae mec2-1 strain, at 50.0 µM, stronger effect = higher value
How it was run: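 Strain: mec2-1 (DNA repair/cell cycle alteration). Compound exposure, then growth measured; inhibition expressed relative to vehicle.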

[3] = NCI Yeast Anticancer Drug Screen. Data for the sgs1 mgt1 strain (AID 161);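 further: 0% = growth of cultures given vehicle only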; conditions: S. cerevisiae sgs1 mgt1 strain, at 50.0 µM, stronger effect = higher value
How it was run: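 Mutant yeast exposed to compound; growth scored against vehicle-only wells.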

[4] = NCI Yeast Anticancer Drug Screen. Data for the cln2 rad14 strain (AID 165);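 further: 0% = growth equal to vehicle treated cultures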; conditions: S. cerevisiae cln2 rad14 strain, at 50.0 µM, stronger effect = higher value
How it was run: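 Compounds are applied to the cln2 rad14 yeast strain, and growth is then compared with that of vehicle-treated cultures to give inhibition.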

[5] = NCI Yeast Anticancer Drug Screen. Data for the bub3 strain (AID 167); conditions: S. cerevisiae bub3 mutant strain, at 50.0 µM, stronger effect = higher value
How it was run: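 Inhibition values come from growth of compound-treated mutant yeast normalised to vehicle-treated controls.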

[6] = NCI Yeast Anticancer Drug Screen. Data for the mlh1 rad18 strain (AID 175); conditions: S. cerevisiae mlh1 rad18 strain growth inhibition; at 50.0 µM; stronger effect = higher value
How it was run: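 Read-out is yeast growth inhibition, calculated against vehicle-only controls. The compound was applied to a strain engineered with DNA damage repair alterations.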

| SMILES | growth inhibition [1] | growth inhibition [2] | growth inhibition [3] | growth inhibition [4] | growth inhibition [5] | growth inhibition [6] |
| --- | --- | --- | --- | --- | --- | --- |
| [Br][Co][Br].[NH-]CC[NH-].[NH-]CC[NH-] | 28.4% | 15.6% | 18.4% | -6.95% | 22.9% | 17.8% |
| OCC[N+]12CN3CN(CN(C3)C1)C2 | 21.9% | 6.3% | 20.1% | 16.9% | 4.55% | 15.7% |
| CCC[CH2][Sn]([CH2]CCC)([CH2]CCC)[CH2]S(=O)(=O)O | 99.3% (active) | 98.8% (active) | 98.9% (active) | 98.2% (active) | 99.4% (active) | 99% (active) |
| NNc1ncc[nH]1 | -0.05% | 1.2% | -9.2% | -1% | 12.8% | 4.55% |
| CC1([N+](=O)[O-])COP(=O)(OP2(=O)OCC(C)([N+](=O)[O-])CO2)OC1 (stereo not given) | 29.8% | 10.2% | 28.9% | 26.6% | 3.85% | 20% |
| CC(C)N1COC2Cc3ccccc3CC21 (stereo not given) | -7.15% | 1.65% | -29% | 10.1% | -20.2% | -16.9% |
| COP(=O)(OC)OC1C(=O)NC(=O)NC1=O | 12.3% | 0.25% | -4.15% | 14.2% | 7.2% | 17.9% |
| CCOP(=O)(OCC)/C(C#N)=C/c1ccccc1OC | 40.5% | -1.3% | 0.15% | -4.65% | -14.8% | 27.6% |
| NC(CO)Cc1ccccc1 (stereo not given) | -1.6% and 0.85% | 0.3% and -4% | -1.45% and -4.1% | -21.6% and 4.05% | 13.9% and 14.8% | 2.05% and -1.35% |
| Cc1cc(C)n(-c2nc3ccccc3c(=O)n2-c2ccccc2)n1 | -2.9% | -2.75% | -14.5% | 0.4% | -7.75% | -16.9% |
| CCCCOP(=O)(OCCCC)Oc1cccc([N+](=O)[O-])c1 | 6.6% | 46.1% | 18.9% | 28.2% | 42.3% | 14.5% |
| Nc1ccccc1C(=O)O | 15.3% | 18.4% | 0.7% | 8.6% | 18.4% | 3.8% |
| O=C(Nc1ccc(O)cc1)c1c(O)[nH]c(=S)[nH]c1=O | -11.7% | -13.1% | 6.25% | -56.5% | 1.7% | 4.65% |
| O=C(SCC(NSc1ccccc1[N+](=O)[O-])C(=O)O)c1ccccc1 (stereo not given) | 88.5% (active) | 56.6% | 75.4% (active) | 8.45% | 6.5% | 47.9% |
| COc1cccc(NC2=NCCO2)c1 | -17.1% | -1.2% | -5.95% | 3.8% | -2.2% | -12.2% |
| CC1(C)OC(C=O)C2CC(=O)c3c(O)cccc3C2(C)O1 (stereo not given) | 33.4% | -1.45% | 12.9% | -4.15% | 11.9% | 0.35% |
| CCC1(CC(C)(C)Cl)C(=O)NC(=O)NC1=O | -4.55% | -7.7% | -21.4% | -30.7% | 3.45% | -20% |
| CC(C)CC1N=C(NN=C2CCCCC2)SP1(=O)NNc1ncccn1 (stereo not given) | 1.25% | 7.15% | 12.5% | 2.35% | 0.4% | -0.1% |
| O=C(OCCOCCOC(=O)C(Cl)(Cl)Cl)C(Cl)(Cl)Cl | -47% | -33.1% | -29.4% | 39.2% | -46.6% | 7.95% |
| COc1cc2c(cc1O)C(=O)O[C@@H]1CC=C3CCN(C)[C@H]3[C@H]21 | 3.4% | 11.3% | -7.3% | 7.1% | -37.4% | 19.8% |
